The source made the active and inactive calls.
What was measured:
[1] = small molecules captured by biotinylated probe aFSTL3 – biochemical, small-molecule microarray, fluorescence 635/667, stem cell growth factor project, primary screen (AID 1064); details: higher = more signal;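 further: measures binding of the biotinylated anti-FSTL3 antibody to printed compounds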
[2] = binders from COS7 lysate, DM2A8 probe, primary screen, torsin A project, cell lysate, small-molecule microarray, fluorescence 635/667 (AID 1065); details: higher = more signal, COS7 lysate expressing mutant human TOR1A
[3] = small molecules captured by biotinylated probe aFGF2 – biochemical, small-molecule microarray, fluorescence 635/667, stem cell growth factor project, primary screen (AID 1067); details: higher = more signal;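 further: measures binding of biotinylated aFGF2 protein to printed compounds on slides; z-score merges feature fluorescence and signal-to-noise across triplicate slides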
[4] = small molecules captured by biotinylated probe aFGF10 – biochemical, small-molecule microarray, fluorescence 635/667, stem cell growth factor project, primary screen (AID 1071); details: higher = more signal;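 further: score merges 667 nm spot intensity and signal to noise from triplicate slides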
[5] = target: Neurogenic locus notch homolog protein 2 (Homo sapiens) (UniProt Q04721); experiment: small molecules binding Notch2 protein – biochemical, small-molecule microarray, 635 nm fluorescence, stem cell growth factors, primary screen (AID 1073); details: higher = more signal
Sequence of Neurogenic locus notch homolog protein 2 (Homo sapiens) (Q04721 whole entry, looked up, canonical isoform): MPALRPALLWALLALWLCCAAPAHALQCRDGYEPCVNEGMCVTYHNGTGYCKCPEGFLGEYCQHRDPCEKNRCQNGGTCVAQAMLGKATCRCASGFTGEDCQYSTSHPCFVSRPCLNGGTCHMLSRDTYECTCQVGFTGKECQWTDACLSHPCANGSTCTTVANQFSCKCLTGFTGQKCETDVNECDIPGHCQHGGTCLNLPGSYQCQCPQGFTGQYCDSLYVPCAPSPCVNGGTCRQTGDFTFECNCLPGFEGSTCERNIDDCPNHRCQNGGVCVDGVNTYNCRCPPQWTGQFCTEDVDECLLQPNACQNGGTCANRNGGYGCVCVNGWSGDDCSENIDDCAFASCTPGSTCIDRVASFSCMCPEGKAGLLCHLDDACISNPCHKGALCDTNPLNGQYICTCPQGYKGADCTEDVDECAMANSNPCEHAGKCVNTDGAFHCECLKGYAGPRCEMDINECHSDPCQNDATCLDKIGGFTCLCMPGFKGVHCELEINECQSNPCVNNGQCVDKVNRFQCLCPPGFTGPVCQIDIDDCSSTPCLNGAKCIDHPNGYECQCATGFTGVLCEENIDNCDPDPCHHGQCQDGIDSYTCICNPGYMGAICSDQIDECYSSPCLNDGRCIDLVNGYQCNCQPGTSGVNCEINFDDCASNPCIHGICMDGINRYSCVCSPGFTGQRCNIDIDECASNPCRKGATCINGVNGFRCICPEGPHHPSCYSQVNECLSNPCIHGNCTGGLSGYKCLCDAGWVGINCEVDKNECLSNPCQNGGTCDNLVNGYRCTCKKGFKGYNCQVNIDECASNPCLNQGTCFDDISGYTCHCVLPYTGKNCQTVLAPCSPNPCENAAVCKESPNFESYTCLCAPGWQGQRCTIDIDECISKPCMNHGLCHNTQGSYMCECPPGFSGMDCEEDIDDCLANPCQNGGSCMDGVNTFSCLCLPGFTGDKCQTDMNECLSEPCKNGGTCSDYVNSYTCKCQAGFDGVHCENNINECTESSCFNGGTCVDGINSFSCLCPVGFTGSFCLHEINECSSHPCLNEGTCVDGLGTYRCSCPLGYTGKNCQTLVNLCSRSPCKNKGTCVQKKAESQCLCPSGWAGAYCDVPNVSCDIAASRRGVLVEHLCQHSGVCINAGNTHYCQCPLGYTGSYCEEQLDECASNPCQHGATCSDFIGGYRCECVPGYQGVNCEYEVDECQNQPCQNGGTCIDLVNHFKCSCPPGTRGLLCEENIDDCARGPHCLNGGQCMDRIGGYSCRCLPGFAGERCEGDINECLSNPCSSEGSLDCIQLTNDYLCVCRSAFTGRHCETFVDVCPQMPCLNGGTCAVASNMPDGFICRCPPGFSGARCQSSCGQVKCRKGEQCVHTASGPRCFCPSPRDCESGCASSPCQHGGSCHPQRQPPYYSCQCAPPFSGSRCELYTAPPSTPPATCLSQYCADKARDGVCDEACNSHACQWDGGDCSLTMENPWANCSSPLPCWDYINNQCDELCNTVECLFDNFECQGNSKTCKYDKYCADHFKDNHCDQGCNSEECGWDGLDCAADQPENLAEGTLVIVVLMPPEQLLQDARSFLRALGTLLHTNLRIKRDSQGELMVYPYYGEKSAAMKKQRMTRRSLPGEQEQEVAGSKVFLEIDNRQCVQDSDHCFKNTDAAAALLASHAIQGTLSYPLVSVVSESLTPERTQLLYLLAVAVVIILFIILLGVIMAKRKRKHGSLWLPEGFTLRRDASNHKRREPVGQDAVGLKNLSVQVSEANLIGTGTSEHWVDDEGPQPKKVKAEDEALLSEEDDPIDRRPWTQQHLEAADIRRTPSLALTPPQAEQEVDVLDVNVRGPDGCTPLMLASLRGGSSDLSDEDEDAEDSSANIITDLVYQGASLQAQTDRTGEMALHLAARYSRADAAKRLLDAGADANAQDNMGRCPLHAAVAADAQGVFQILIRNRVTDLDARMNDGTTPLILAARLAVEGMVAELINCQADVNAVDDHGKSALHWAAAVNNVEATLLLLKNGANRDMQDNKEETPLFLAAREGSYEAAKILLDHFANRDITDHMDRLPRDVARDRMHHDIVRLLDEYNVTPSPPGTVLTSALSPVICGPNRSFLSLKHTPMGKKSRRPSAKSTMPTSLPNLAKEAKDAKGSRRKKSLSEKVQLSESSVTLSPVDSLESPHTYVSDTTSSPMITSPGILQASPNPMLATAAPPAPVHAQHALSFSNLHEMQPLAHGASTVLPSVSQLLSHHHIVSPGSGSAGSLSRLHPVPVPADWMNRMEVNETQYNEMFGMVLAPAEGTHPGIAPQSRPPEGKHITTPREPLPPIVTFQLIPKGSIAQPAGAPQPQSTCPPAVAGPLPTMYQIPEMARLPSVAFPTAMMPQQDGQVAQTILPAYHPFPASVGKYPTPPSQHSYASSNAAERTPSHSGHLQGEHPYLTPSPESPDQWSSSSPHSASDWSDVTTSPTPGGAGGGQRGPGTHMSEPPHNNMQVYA

[6] = target: Pro-neuregulin-1, membrane-bound isoform (Homo sapiens) (UniProt Q02297); experiment: small molecules binding neuregulin-1 protein – biochemical, small-molecule microarray, fluorescence 635/667, psychiatric disease protein project, primary screen (AID 1075); details: NRG1 binding, 635 nm fluorescence, higher = more signal;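 further: score combines 667 nm spot fluorescence with signal to noise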
Sequence of Pro-neuregulin-1, membrane-bound isoform (Homo sapiens) (Q02297 whole entry, looked up, the tested form may be a part, canonical isoform): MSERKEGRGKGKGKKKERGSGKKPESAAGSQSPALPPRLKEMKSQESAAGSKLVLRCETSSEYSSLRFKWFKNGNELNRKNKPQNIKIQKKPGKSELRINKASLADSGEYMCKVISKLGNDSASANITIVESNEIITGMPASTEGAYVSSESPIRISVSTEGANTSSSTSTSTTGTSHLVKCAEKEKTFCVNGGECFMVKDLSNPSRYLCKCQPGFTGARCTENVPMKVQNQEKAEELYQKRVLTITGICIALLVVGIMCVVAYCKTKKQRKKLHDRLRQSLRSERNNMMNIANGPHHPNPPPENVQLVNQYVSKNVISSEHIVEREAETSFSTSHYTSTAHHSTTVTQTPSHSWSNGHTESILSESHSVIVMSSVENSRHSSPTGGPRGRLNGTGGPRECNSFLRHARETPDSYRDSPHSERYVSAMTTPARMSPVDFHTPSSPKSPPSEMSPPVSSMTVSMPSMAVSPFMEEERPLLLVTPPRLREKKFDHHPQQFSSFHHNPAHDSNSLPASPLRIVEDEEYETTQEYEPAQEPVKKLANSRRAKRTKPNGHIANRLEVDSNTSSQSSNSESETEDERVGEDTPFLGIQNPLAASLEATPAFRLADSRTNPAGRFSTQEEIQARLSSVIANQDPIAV

[7] = system: Neuregulin-1 EGF-like domain; experiment: small molecules binding NRG1 EGF domain – biochemical, small-molecule microarray, 635 nm fluorescence, primary screen (AID 1081); details: higher = more signal;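 further: binding of the protein to compounds printed on small-molecule microarray slides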
[8] = FRG1 expression reporter modulators in myotubes – cell-based, C2C12 myotubes, firefly/Renilla luciferase, luminescence, FRG1 inhibition for FSHD, primary screen (AID 1084); details: FRG1 promoter luciferase, higher = more signal, called active from +8 up or from −8 down
[9] = small molecules captured by biotinylated probe aFST – biochemical, small-molecule microarray, fluorescence 635/667, stem cell growth factor project, primary screen (AID 1086); details: higher = more signal;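 further: score merges 667 nm fluorescence with signal-to-noise of each printed compound spot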
[10] = binders of probe aHhip on microarray, primary screen, stem cell growth factor project, biochemical, small-molecule microarray, fluorescence 635/667 (AID 1087); details: higher = more signal;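 further: score merges spot fluorescence at 667nm with spot signal to noise ratio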
[11] = system: PRMT1 (protein arginine N-methyltransferase 1); experiment: small molecules binding arginine methyltransferase PRMT1 – biochemical, small-molecule microarray, 635 nm fluorescence, primary screen (AID 1088); details: higher = more signal;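 further: binding of Prmt1 protein to compounds spotted on small-molecule microarray slides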
[12] = growth effects on S. cerevisiae YJM789 – YJM789 clinical isolate, OD600, 24 h, basal, primary screen (AID 1089); details: higher = more signal, called active from +8 up or from −8 down;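 further: growth of clinical yeast isolate S. cerevisiae YJM 789 seeded 1000 cells per well; test concentration not given here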
[13] = S. pombe growth modifiers, basal conditions – strain 972, OD600, 24 h, no modulator, primary screen (AID 1090);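 further: basal condition with compound alone and no growth modifier present; test concentration not given here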; details: S. pombe 972 growth, higher = more signal, called active from +8 up or from −8 down
[14] = budding yeast growth modifiers under rapamycin – strain BY4716, OD600, 96 h, primary screen (AID 1091); further: test concentration not given here; details: S. cerevisiae BY4716 + rapamycin, higher = more signal, called active from +8 up or from −8 down
[15] = target: Torsin-1A-interacting protein 2 (Homo sapiens) (UniProt Q8NFQ8); experiment: small molecules binding lysate-expressed LULL1 – cell lysate, human LULL1 lysate, 635/667 nm fluorescence, primary screen (AID 1092); details: small-molecule microarray, hLULL1 lysate binding, 635 nm fluorescence; higher = more signal;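 further: probe is lysate of COS7 cells overexpressing human LULL1; score merges per-feature 667 nm fluorescence with signal-to-noise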
Sequence of Torsin-1A-interacting protein 2 (Homo sapiens) (Q8NFQ8 whole entry, looked up): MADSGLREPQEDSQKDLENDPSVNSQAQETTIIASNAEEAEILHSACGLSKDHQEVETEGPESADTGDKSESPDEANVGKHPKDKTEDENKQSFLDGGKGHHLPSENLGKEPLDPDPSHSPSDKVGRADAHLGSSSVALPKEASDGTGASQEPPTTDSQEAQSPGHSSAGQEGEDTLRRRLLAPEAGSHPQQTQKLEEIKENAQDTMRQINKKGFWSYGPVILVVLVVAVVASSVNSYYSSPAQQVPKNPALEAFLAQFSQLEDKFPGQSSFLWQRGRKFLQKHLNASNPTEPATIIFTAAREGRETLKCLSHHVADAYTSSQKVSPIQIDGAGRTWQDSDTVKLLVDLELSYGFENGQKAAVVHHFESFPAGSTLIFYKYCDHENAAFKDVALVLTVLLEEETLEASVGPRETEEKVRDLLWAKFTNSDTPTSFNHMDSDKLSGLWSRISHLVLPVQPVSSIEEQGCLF

[16] = optical density change of DRC41 E. coli – strain DRC41, OD650, 24 h, E. coli filamentation project, primary screen (AID 1093);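 further: MC1000 strain lacking acrAB efflux and sulA so SOS filamentation is blocked; test concentration not given here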; details: E. coli DRC41 growth, higher = more signal, called active from +8 up or from −8 down
[17] = probe aLefty2 binding to arrayed compounds – biochemical, biotinylated probe, 635/667 nm fluorescence, primary screen (AID 1094); details: small-molecule microarray, higher = more signal;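 further: score merges spot fluorescence near 667 nm with spot signal-to-noise ratio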
[18] = system: Noggin (protein binding on small-molecule microarray); experiment: small molecules binding Noggin protein – biochemical, 635/667 nm fluorescence, primary screen (AID 1095); details: 635 nm fluorescence, higher = more signal;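 further: score merges 667 nm feature fluorescence with signal to noise over triplicate slides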
[19] = target: Neurogenic locus notch homolog protein 3 (Homo sapiens) (UniProt Q9UM47); experiment: small molecules binding NOTCH3 protein – biochemical, 635/667 nm fluorescence, primary screen (AID 1096); details: small-molecule microarray, 635 nm fluorescence, higher = more signal
[20] = probe aEGFR binding to arrayed compounds – biochemical, biotinylated probe, 635/667 nm fluorescence, primary screen (AID 1097); details: small-molecule microarray, higher = more signal;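 further: probe is a biotinylated anti-EGFR antibody binding compounds printed on slides; score combines fluorescence near 667 nm and signal to noise of each spot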

SMILES	composite z-score [1]	composite z-score [2]	composite z-score [3]	composite z-score [4]	composite z-score [5]	composite z-score [6]	composite z-score [7]	z-score [8]	composite z-score [9]	composite z-score [10]	composite z-score [11]	z-score [12]	z-score [13]	z-score [14]	composite z-score [15]	z-score [16]	composite z-score [17]	composite z-score [18]	composite z-score [19]	composite z-score [20]
CO[C@H]1O[C@H](CO)[C@@H](OC(=O)Nc2ccc(Br)cc2)[C@H](OC(=O)c2cc3ccccc3[nH]2)[C@H]1OC(=O)c1cc2ccccc2[nH]1	-0.31	1.05	-0.11	0.724	0.606	0.844	1.07	-0.483 (inactive)	0.237	-0.0253	1.39	-1.96 (inactive)	-1.59 (inactive)	-0.654 (inactive)	2.48	2.05 (inactive)	0.0166	0.514	0.944	0.0686
CN(C)CCCNC(=O)[C@@]1(c2ccc([N+](=O)[O-])cc2)CC(=O)N(C2CCCCC2)[C@@H]1c1ccc(CO)cc1I	0.284	1.05	-0.087	-0.0752	-0.0551	0.314	1.34	-0.635 (inactive)	-0.364	-0.266	1.07	-1.13 (inactive)	-20.1 (active)	-3.11 (inactive)	1.84	-0.112 (inactive)	-0.147	0.331	0.215	-0.0679
COCCOC(=O)N1C(=O)[C@@]2(c3cc(C#CCNC(N)=O)ccc31)[C@H](C(=O)NC[C@H](O)c1ccccc1)[C@H]1C(=O)O[C@H](c3ccccc3)[C@H](c3ccccc3)N1[C@@H]2c1ccccc1OCCO	-0.12	0.294	-0.0899	0.745	1.11	0.891	1.09	-0.864 (inactive)	-0.177	-0.113	1.55	1.56 (inactive)	1.11 (inactive)	3.45 (inactive)	2.6	-0.124 (inactive)	-0.0644	1.72	0.98	-0.118
CC(C)[C@@H](CO)NC(=O)[C@H]1[C@@H](c2ccccc2)N(c2ccccc2)O[C@@H]1C	-0.5	-0.245	-0.143	0.439	-0.208	-0.0453	0.396	-0.579 (inactive)	-0.0238	-0.0237	-0.159	-0.0247 (inactive)	-0.207 (inactive)	0.072 (inactive)	1.02	1.08 (inactive)	-0.193	0.171	-0.271	-0.177
CN1C(=O)C2C=CC(C(O)Cc3ccccc3)N(Nc3ccccc3)C2C1=O (stereo not given)	0.0217	-0.576	-0.116	0.294	1.21	1.38	1.13	0.84 (inactive)	0.0791	-0.236	0.0459	0.398 (inactive)	0.0113 (inactive)	-0.0322 (inactive)	3.43	-1.05 (inactive)	0.126	0.129	0.297	-0.071
CC(C)N1C(=O)[C@@]2(Cc3ccccc31)c1ccccc1C(=O)N(C1CCCCC1)[C@H]2c1ccc(CO)cc1	-0.302	-0.0937	-0.132	0.397	0.184	0.452	1.24	0.0117 (inactive)	-0.123	-0.296	1.56	-0.0915 (inactive)	-0.34 (inactive)	-2.58 (inactive)	2.01	-1.61 (inactive)	-0.132	0.79	0.79	0.0117
CCOC(=O)C[C@H]1[C@H](OC(=O)c2ccc(C(=O)c3ccccc3)cc2)[C@@H](NC(=O)c2ccc(-c3ccccc3)cc2)c2cc(OCCCO)ccc2N1C(=O)c1ccccc1	-0.57	-0.264	-0.212	0.577	0.639	0.771	0.744	0.805 (inactive)	0.319	-0.164	1.36	-0.575 (inactive)	-0.34 (inactive)	-0.169 (inactive)	1.45	-0.83 (inactive)	-0.221	0.421	1.03	0.0911
C=C(C)C1C(=C)CN([C@H](CO)c2ccccc2)C1=O (stereo not given in full)	0.172	-0.605	-0.132	-0.205	-0.725	-0.461	-0.708	0.0392 (inactive)	-0.0839	-0.0296	0.0584	-0.329 (inactive)	-0.635 (inactive)	-1.97 (inactive)	1.62	-0.233 (inactive)	-0.0757	0.245	0.0316	-0.18
COC(=O)[C@@]1(Cc2ccc(OC)cc2)[C@H]2c3cc(C(=O)N(C)C)n(CCN4CNCC4=O)c3C[C@H]2CN1C(=O)c1ccccc1	0.39	1.47	0.0432	-0.0075	1.27	1.51	1.3	0.124 (inactive)	0.384	0.983	-1.13	-0.693 (inactive)	0.687 (inactive)	-0.567 (inactive)	0.324	0.288 (inactive)	-0.0877	0.788	-0.325	0.107
C=CCOC(=O)[C@H]1[C@@H]2C(=O)O[C@@H](c3ccccc3)[C@@H](c3ccccc3)N2[C@@H](c2ccc(OCCOC(=O)[C@@H]3C[C@@H]4C(=O)N5CCC[C@H]5C(=O)N4[C@@H]3c3cccc(OCCO)c3)cc2)[C@]12C(=O)Nc1ccccc12	0.0458	0.629	0.0584	0.808	0.761	1.26	1.31	0.999 (inactive)	0.356	0.382	1.53	1.06 (inactive)	0.983 (inactive)	2.72 (inactive)	2.64	0.0706 (inactive)	0.108	0.98	1.13	0.0617
COc1cc2c(cc1OC)CN(C(=O)[C@@H]1[C@H]3C(=O)O[C@H](c4ccccc4)[C@H](c4ccccc4)N3[C@H](c3ccc(O)cc3)[C@@]13C(=O)Nc1ccc(C#CC4(O)CCCCCC4)cc13)CC2	-1.38	0.75	-0.0197	0.763	1.18	1.73	1.35	0.651 (inactive)	0.0629	-0.274	1.55	0.739 (inactive)	-0.0727 (inactive)	0.257 (inactive)	3.46	0.395 (inactive)	-0.232	1.59	1.08	0.0685
COc1ccc(CCNC(=O)[C@@]2(C)c3ccccc3C(=O)N(Cc3cc(F)cc(C(F)(F)F)c3)[C@H]2c2ccc(CO)cc2)cc1	0.498	-0.518	0.0046	-0.23	0.146	0.499	0.969	-3.42 (inactive)	-0.247	0.156	0.117	-0.143 (inactive)	-0.995 (inactive)	0.882 (inactive)	2.3	0.449 (inactive)	-0.0112	-0.969	-0.42	-0.0549
C=CC[C@]1(C(=O)N2CCCCC2)N=C(c2ccc(OCCCO)cc2)O[C@H]1c1ccccc1	1.08	0.785	0.0472	0.452	0.668	1.77	1.17	-1.11 (inactive)	1.63	1.27	1.58	-1.97 (inactive)	-5.54 (inactive)	-2.04 (inactive)	3.21	1.14 (inactive)	0.495	1.06	0.369	0.35
C[C@]1(C(=O)NC2CC2)c2ccccc2C(=O)N(Cc2cc(C(F)(F)F)cc(C(F)(F)F)c2)[C@H]1c1ccc(CO)cc1	0.098	0.14	0.0458	0.31	1.26	0.354	1.26	-0.583 (inactive)	0.603	-0.0994	1.38	0.412 (inactive)	-1.05 (inactive)	-0.0211 (inactive)	1.32	1.08 (inactive)	0.0868	0.829	0.967	-0.0013
C=C(COC)/C(=C/C[C@@H](OC(C)=O)c1ccc(CO)o1)c1cnc2ccccc2c1	-0.258	0.434	0.0472	1.11	1.65	1.02	1.04	0.527 (inactive)	0.408	0.364	1.54	1.17 (inactive)	-0.721 (inactive)	0.951 (inactive)	0.612	1.27 (inactive)	0.0624	1.72	1.04	0.0821
O=C(NCc1ccccc1)[C@@H]1c2ccccc2C(=O)N(CC23CC4CC(CC(C4)C2)C3)[C@H]1c1ccc(CO)cc1	-0.906	0.0469	-0.0494	0.484	1.01	1.45	1.2	-3.34 (inactive)	0.193	-0.0994	1.55	-0.52 (inactive)	-0.0538 (inactive)	0.988 (inactive)	2.9	-0.668 (inactive)	-0.225	1.72	1.05	-0.137
C=CCN1C(=O)[C@]2(O[C@H](CCO)[C@@H]([Si](C)(C)c3ccc(OC)cc3)[C@@H]2C)c2cc(N3CCCCC3=O)ccc21	-0.5	0.897	-0.0291	0.428	1.15	1.42	1.24	-3.81 (inactive)	0.645	-0.13	1.54	-0.242 (inactive)	0.413 (inactive)	2.23 (inactive)	2.37	1.27 (inactive)	-0.106	1.06	1.14	0.048
COc1ccc([Si](C)(C)[C@H]2[C@H](CCO)O[C@@]3(C(=O)N(Cc4ccc(N5C(=O)COc6ccccc65)cc4)c4ccccc43)[C@@H]2C)cc1	0.0421	-0.271	-0.14	-0.164	-0.24	0.774	0.474	-3.99 (inactive)	-0.148	0.0129	1.06	0.223 (inactive)	-0.379 (inactive)	25.3 (active)	1.31	-0.132 (inactive)	-0.0796	-0.6	-0.0154	-0.222
CC(C)C[C@@H]1NC(=O)[C@H]2C[C@@H](C(=O)NCCCCCCN(C)C)[C@@H](c3ccc(O)cc3)N2C1=O	-0.0795	1.44	-0.0366	1.16	0.285	0.717	1.48	3.69 (inactive)	0.0151	0.0274	1.56	-0.924 (inactive)	-0.48 (inactive)	-0.734 (inactive)	3.1	-0.613 (inactive)	0.0829	0.248	1.14	0.122

Source: PubChem BioAssay
